The campaign covered roughly 360,000 compounds. About 16,000 (4.4%) were called active. About 9% were inconclusive and are not listed. This excerpt belongs to a sample that is enriched for actives. A number with no mark means an inactive call. Calls come from the whole dose curve; as a rule, active = well fitted inhibition curve with a large enough effect; inconclusive = small, poorly fitted or top-dose-only effect; inactive = no such curve, though single readings can be large or run the other way.
Biological target: Bromodomain adjacent to zinc finger domain protein 2B (Homo sapiens) (UniProt Q9UIF8)
Assay: qHTS Assay for Inhibitors of BAZ2B; note: nearly all actives have a fitted effect of over 60% in size
Details: AlphaScreen BAZ2B-H3K14Ac peptide displacement; series mostly up to 114 µM; activity change, negative = inhibition: at the top concentration
Summary of the method: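 Inhibition is scored as reduced AlphaScreen emission. The BAZ2B/b-H3(5-23)K14Ac complex (50 nM each) in PBS pH 7.4, 0.01% Tween-20 meets compound (up to 110 uM) for 30 min at RT before bead addition.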
% is set by controls: 0 for no effect and ±100 for the full control effect; potency is the fitted concentration of half-maximal effect.

Sequence of Bromodomain adjacent to zinc finger domain protein 2B (Homo sapiens) (Q9UIF8 whole entry, looked up, the tested form may be a part): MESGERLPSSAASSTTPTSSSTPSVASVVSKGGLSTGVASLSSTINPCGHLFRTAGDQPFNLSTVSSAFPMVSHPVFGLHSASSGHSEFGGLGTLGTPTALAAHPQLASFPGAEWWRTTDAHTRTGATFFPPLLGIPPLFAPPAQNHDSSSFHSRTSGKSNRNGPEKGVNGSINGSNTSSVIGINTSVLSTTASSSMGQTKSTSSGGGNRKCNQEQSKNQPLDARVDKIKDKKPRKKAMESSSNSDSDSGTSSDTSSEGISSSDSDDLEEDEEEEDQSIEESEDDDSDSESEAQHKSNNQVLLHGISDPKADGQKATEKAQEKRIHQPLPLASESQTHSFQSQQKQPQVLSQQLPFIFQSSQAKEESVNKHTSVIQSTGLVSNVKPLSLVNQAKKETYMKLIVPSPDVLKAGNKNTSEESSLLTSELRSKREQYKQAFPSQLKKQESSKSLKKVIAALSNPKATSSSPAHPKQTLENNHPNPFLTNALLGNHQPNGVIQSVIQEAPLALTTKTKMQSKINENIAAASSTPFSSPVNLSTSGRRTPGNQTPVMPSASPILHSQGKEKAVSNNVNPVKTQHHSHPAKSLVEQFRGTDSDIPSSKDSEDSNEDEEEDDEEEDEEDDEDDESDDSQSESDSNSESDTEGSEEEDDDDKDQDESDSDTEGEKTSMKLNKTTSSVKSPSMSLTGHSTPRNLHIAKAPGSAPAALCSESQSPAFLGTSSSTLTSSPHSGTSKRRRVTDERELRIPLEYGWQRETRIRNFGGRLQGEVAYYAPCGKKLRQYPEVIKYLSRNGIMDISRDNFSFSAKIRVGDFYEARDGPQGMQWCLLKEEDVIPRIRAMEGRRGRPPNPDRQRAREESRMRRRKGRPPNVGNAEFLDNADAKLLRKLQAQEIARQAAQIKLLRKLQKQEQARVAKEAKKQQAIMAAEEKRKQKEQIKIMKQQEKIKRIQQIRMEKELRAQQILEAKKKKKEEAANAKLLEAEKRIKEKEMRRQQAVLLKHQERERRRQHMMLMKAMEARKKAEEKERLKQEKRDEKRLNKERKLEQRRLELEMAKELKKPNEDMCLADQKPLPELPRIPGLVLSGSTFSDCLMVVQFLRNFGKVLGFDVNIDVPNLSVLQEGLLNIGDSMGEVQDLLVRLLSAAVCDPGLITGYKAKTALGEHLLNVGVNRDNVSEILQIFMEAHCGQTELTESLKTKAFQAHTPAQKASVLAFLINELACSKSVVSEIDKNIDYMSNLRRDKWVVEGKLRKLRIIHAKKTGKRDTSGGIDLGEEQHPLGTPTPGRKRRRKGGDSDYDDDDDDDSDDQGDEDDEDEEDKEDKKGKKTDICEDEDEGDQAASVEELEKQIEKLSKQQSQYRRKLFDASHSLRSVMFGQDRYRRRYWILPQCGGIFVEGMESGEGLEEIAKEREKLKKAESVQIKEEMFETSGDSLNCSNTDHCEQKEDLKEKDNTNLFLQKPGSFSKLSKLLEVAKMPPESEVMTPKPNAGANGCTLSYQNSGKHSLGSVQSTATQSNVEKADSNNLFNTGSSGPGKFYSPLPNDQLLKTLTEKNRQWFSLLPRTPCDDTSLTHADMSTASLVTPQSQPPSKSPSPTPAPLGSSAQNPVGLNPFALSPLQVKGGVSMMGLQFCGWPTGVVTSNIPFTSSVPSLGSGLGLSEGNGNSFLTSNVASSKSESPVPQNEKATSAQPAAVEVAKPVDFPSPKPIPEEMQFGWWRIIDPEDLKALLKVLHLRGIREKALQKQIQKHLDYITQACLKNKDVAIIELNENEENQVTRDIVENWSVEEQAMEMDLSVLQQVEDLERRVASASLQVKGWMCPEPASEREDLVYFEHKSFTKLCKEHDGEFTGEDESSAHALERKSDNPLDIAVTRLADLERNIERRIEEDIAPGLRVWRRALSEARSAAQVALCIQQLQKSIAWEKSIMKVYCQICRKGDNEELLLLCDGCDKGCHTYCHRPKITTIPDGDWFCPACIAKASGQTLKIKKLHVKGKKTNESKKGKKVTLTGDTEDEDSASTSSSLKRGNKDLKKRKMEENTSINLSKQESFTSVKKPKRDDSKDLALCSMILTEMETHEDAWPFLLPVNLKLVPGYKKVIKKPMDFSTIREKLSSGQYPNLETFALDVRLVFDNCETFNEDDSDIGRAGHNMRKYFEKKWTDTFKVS

SMILES	activity change, negative = inhibition	Potency
O=[N+]([O-])c1ccc(N2CCN(CC(O)COc3ccccc3)CC2)cc1 (configuration not stated)	-36.5%	
CCN(c1ccc(NC(=O)COC(=O)CCc2nc3ccccc3n2-c2ccccc2)cc1)C(C)C		25.1 µM (active)
Cc1ccc2c(=O)c(C(=O)c3cccc(Cl)c3)cn(CC(=O)NCc3ccccc3)c2n1	0.489%	
COCCNC(=S)N1CCC(NC(=O)C23CC4CC(CC(C4)C2)C3)CC1	-8.68%	
Cc1cccc(NC(=O)C2CCCN2S(=O)(=O)c2cccc3nsnc23)c1C (configuration not stated)	-17.8%	
COc1cccc(NC(=O)c2ccc3c(SCC(=O)O)c4c(nc3c2)CCCC4)c1	-23.9%	
COc1cccc(C(=O)NC2=NC(c3ccc(N(C)C)cc3)CC(=O)N2)c1 (configuration not stated)	-14.6%	
Cc1ccc(C(=O)OCc2nc(N)nc(Nc3ccccc3C)n2)cc1	-38.2%	
Cc1nn(-c2nc(-c3ccccc3)cc(C(F)(F)F)n2)c(C)c1Cl	47%	
Cc1ccc(Nc2nc(N3CCOCC3)nc(N3CCOCC3)n2)cc1Cl	-13.2%	
Cc1cc(C)c(NC(=O)Cn2c(SCC(=O)NCc3ccccc3)nc3ccccc32)c(C)c1	-19.9%	
COC(=O)c1ccc2c(c1)N(CC(=O)Nc1ccc(C)c(C)c1)C(=O)c1ccccc1S2	-1.49%	
COc1cc(NC(=O)Cn2nc(-c3ccc(C)c(C)c3)ccc2=O)cc(OC)c1	-3.69%	
Cc1ccc(-n2cnc3cc(C(=O)NCCC4=CCCCC4)ccc32)cc1Cl	-4.95%	
O=S(=O)(O)Oc1c[nH]c2ccccc12		44.7 µM (active)
COc1ccc(NC(=S)NCC2CCN(c3ccc(OC)cc3)C2)cc1 (configuration not stated)		31.6 µM (active)
COc1ccccc1N(CC(=O)N/N=C(\C)c1ccccc1O)S(=O)(=O)c1ccc(C)cc1		50.1 µM (active)
O=[N+]([O-])C(=c1ccc2c(c1)N1C3=C(CCCC3)CC3CCCCC31N=2)[N+](=O)[O-] (configuration not stated)		44.7 µM (active)
CCC1CCCCN1S(=O)(=O)c1ccc(NC(=O)c2cc(=O)c3ccccc3o2)cc1 (configuration not stated)	-2.23%	
CCOc1ccc(-n2c(O)c(/C=N/Nc3nc(C)cc(C)n3)c3ccccc3c2=O)cc1	-7.49%	
Cc1ccc(CCNC(=O)c2ccc(CNS(=O)(=O)c3ccc(C)cc3)cc2)cc1	0.772%	
COc1ccc(CNC(=O)CSc2n[nH]c(-c3ccc(F)cc3)n2)cc1	4.99%	
COc1ccc2ccccc2c1/C=N/NC(=O)c1cc(C)[nH]n1	-26%	
CC(C)S(=O)(=O)c1oc(-c2ccc(F)cc2)nc1S(=O)(=O)c1ccc(F)cc1	-9.7%	
CC1CC(C)CN(S(=O)(=O)c2cccc3nonc23)C1 (configuration not stated)	-16.5%	
CCOc1cccc(CNC(=O)c2ccc(N3CCCC3)c(NC(=O)Nc3ccccc3CC)c2)c1	-11.9%	

SMILES	activity change, negative = inhibition	Potency
COc1ccc(Cn2c(C(=O)O)c(CNCCc3cccs3)c3ccc(OC)cc32)cc1	-35.3%	
Cc1cc(C)c2oc(-c3cccc(NC(=O)c4cccc(F)c4)c3C)nc2c1	-5.05%	
Cc1cccc(NC(=O)c2cccc(S(=O)(=O)N3CCCC3)c2)n1	-4.94%	
COc1ccc(S(=O)(=O)NCC(c2ccc(N(C)C)cc2)N2CCc3ccccc32)cc1OC (configuration not stated)		11.2 µM (active)
CSc1nc(-c2ccco2)nn1C(=O)CCc1ccccc1	-5.3%	
O=C(NCc1ccccc1Cl)C1=Cc2cc(Br)ccc2OC1	39.3%	
O=C(Nc1ccc(Br)cc1)c1cc2nc(-c3ccccc3)cc(-c3ccccc3)n2n1	22.8%	
CSc1nc(-c2ccccc2Cl)nc2c1Cc1c(CO)cnc(C)c1O2	-8.33%	
COc1cc(/C=N/NC(=O)c2ccoc2C)ccc1OCCN1CCCCC1	-8.24%	
O=C(NCCc1ccco1)c1nn(Cc2ccccc2)c(=O)c2ccccc12		50.1 µM (active)
Cc1ccn2cc(-c3nonc3C)cc2c1		56.2 µM (active)
CCOc1ccc(CCNC(=O)c2ccc3c(c2)sc2nc(-c4ccc(F)cc4)cn23)cc1OCC	3.83%	
Cc1nn(-c2ccc(F)cc2)c(-n2cccc2)c1C(=O)N1CCN(c2ccccc2)CC1	-11.9%	
Cc1ccc(C)c(N2CCN(C(=O)C3CCC(CNS(=O)(=O)c4cccs4)CC3)CC2)c1 (configuration not stated)	-36.8%	
O=C1C(Cc2ccc(O)cc2)NC(=S)N1Cc1ccccc1 (configuration not stated)	-1.83%	
Nc1nc(NCCCN2CCOCC2)nc(Nc2ccccc2)c1[N+](=O)[O-]	-5.03%	
CC(C)CNC(=O)C(=O)Nc1ccc(N(C)C)cc1	2.15%	
COc1ccc(NC(=O)CSc2nc3ncccc3[nH]2)c(OC)c1	19.4%	
Cc1ccc(S(=O)(=O)c2cn(Cc3ccccc3)c3cc(N4CCCC4)c(F)cc3c2=O)c(C)c1	4.01%	
O=C(Nc1nc(-c2cccnc2)cs1)c1ccccc1F	12.8%	
CCOC(=O)c1ccc(CSc2nnc3cc(C)c4ccccc4n23)cc1	-15.6%	
Oc1ccc(Br)cc1C=Nc1ccc2[nH]ncc2c1	-29.7%	
CCOc1ccc(CNC(=O)c2ccc3c(c2)nnn3C2CCCC2)cc1	-2.27%	
Cc1csc2nc(COC(=O)c3ccccc3NC(=O)c3ccccc3Cl)cc(=O)n12	-0.509%	
CCc1c(C)nc2cc(-c3cccs3)[nH]n2c1=O	2.81%	
Cc1ccc(S(=O)(=O)C(C#N)c2nc3ccccc3nc2N2CCCC2)cc1C (configuration not stated)		79.4 µM (active)

SMILES	activity change, negative = inhibition	Potency
Cc1c(C(=O)Nc2cccc(Cl)c2)oc2ccc(S(=O)(=O)N3CCOCC3)cc12	4.68%	
CC(C)(C)c1ccc(OC2=CS(=O)(=O)c3ccccc32)cc1	3.61%	
CC1=NN(Cc2ccccc2)C(=O)/C1=C/c1ccc(N(C)C)cc1		2 µM (active)
O=[N+]([O-])c1ccc(N2CCN(c3ccc(O)cc3)CC2)c(Cl)c1		20 µM (active)
CCOC(=O)c1oc2ccc(S(=O)(=O)n3nc(-c4ccccc4OC)cc3N)cc2c1C	-16%	
COc1ccc(NC(=O)CSc2nnc(-c3cccs3)n2Cc2ccco2)cc1OC	-1%	
CCCCN=C1C([N+](=O)[O-])=CC=C2C1=NC1(CCCCC1)N2O		2.24 µM (active)
Cc1ccccc1NC(=O)CN1C(=O)C(C)(C)c2ccccc21	5.06%	
COc1cccc(Cn2cnc3c([N+](=O)[O-])c(C)c(C)cc32)c1	-22.6%	
CCOc1cccc(NC(=O)CSc2ncc(-c3ccc(Cl)cc3)[nH]2)c1	-26.2%	
COc1ccc(NC(=O)CSc2nc3ccccc3c(=O)n2C)cc1	12.4%	
O=C(Cc1ccccc1)NC(=S)Nc1ccc(N2CCCCC2)cc1		12.6 µM (active)
O=C(/C=C/c1ccco1)NC(=S)Nc1ccccc1Br	-36.4%	
CC(C)(C)c1ccc(Oc2ccc(N)cc2)cc1		39.8 µM (active)
CCOC(=O)c1c(C)[nH]c(C)c1S(=O)(=O)NCC(=O)NCc1cccc(C)c1	-11.8%	
O=C(CSc1oc(-c2ccccc2)nc1S(=O)(=O)c1ccc(Br)cc1)NC1CCCCC1	5.24%	
CC1CCCN(C(=O)c2cc(-c3ccco3)nc3ccccc23)C1 (configuration not stated)	2.27%	
CCOC(=O)C1CCN(C(=O)/C=C/c2cc(OC)c(OC)c(OC)c2)CC1	6.29%	
COc1cc(C(=O)Nc2ccc(-n3c(C)nc4ccccc4c3=O)cc2)cc(OC)c1OC	-14.7%	
CCOC(=O)c1ccc(NC(=O)Cc2cccs2)cc1	4.75%	
COc1cccc(NC(=O)CN(C)C(=O)/C=C/c2cn(-c3ccccc3)nc2-c2cccs2)c1	-36.5%	
C=CCn1c2ccccc2c2nnc(SC(CC)C(=O)Nc3nc(C)c(C(=O)OCC)s3)nc21 (configuration not stated)	0.0442%	
O=C(c1ccc(Br)cc1)N(Cc1cccs1)c1ccc(F)cc1	-3.77%	
O=C(NNS(=O)(=O)c1ccc(F)cc1)c1cnccn1		79.4 µM (active)
CC(C)(C)OC(=O)N/N=C/c1cn(-c2ccccc2)nc1-c1cccnc1	3.33%	
O=C(NCc1ccccc1Cl)c1cccn1-c1nnc(N2CCCCC2)s1	-15%	

SMILES	activity change, negative = inhibition	Potency
O=C(CC1C(=O)N(c2ccccc2)C(=O)N1CCc1cccs1)Nc1ccc(F)cc1 (configuration not stated)	-2.54%	
CCc1cnc2c(c1SCC(=O)c1ccccc1)c(=O)n(C)c(=O)n2C	-11.3%	
O=C(Cc1ccc([N+](=O)[O-])cc1)N/N=C/c1ccco1	1.38%	
N#C/C(=C(\O)CCl)c1nnc2n1CCCCC2		79.4 µM (active)
Cc1cc(CO)nn1-c1ccc([N+](=O)[O-])cc1	-1.85%	
COc1ccccc1N1CCN(Cc2ccc(OC)c3ccccc23)CC1		28.2 µM (active)
O=C(Cc1ccc(F)cc1)N/N=C/c1ccc2c(c1)OCO2	3.35%	
CC1CC(C)CN(CCOc2cccc3ccccc23)C1 (configuration not stated)	-2.56%	
CC(C)(C)N(CC#CCC(O)(c1ccccc1)C1CCCC1)CCO (configuration not stated)		79.4 µM (active)
CN(C)c1cccc(C(=O)Nc2nc3ccc(S(=O)(=O)NC(C)(C)C)cc3s2)c1		inactive
Cc1ccc(S(=O)(=O)NCC(=O)N2CCN(c3ccccn3)CC2)cc1	4.28%	
Cc1ccc(-n2nc(C)c3c(C)cc(=O)n(CC(=O)Nc4ccc(C(C)C)cc4)c32)cc1	5.9%	
COc1ccc(NC(=O)CCNS(=O)(=O)c2ccc3c(c2)CCCC(=O)N3)cc1Cl	-0.24% [at 57.1 µM]	
O=C(NCc1ccc2c(c1)CCN2C(=O)c1ccccc1)Nc1cc(F)ccc1F	-2.67%	
CN(CC(=O)Nc1cccc(C(F)(F)F)c1)S(=O)(=O)c1cccs1	2.07%	
Cc1ccc(CCNC(=O)c2ccc3c(c2)N(Cc2cc(C)ccc2C)C(=O)c2ccccc2S3=O)cc1 (configuration not stated)	-17.4%	
Cc1ccc(CCNC(=O)c2ccc3c(c2)nc2n3CCC(C)C2)cc1 (configuration not stated)	-1.73%	
CCCC(=O)OCC(=O)Nc1cc(Cl)ccc1[N+](=O)[O-]		39.8 µM (active)
CCOC(=O)c1ccc(NC(=O)c2csc3c2CCCCC3)cc1	-0.642%	
COc1ccc(CC(=O)Nc2nc(-c3ccc(F)c(F)c3)cs2)cc1OC	-16.6%	
COc1ccc(NC(=O)CSc2nc(N)c(-c3ccccc3)c(=O)[nH]2)cc1	0.717%	
O=C(CSc1ncn[nH]1)NCc1ccc2c(c1)OCO2	-10.9%	
O=[N+]([O-])c1c(NCCO)cc(Sc2nc3ccccc3s2)c2nonc12	-0.619%	
COCCCn1c(Cc2csc(Nc3cccc(Cl)c3)n2)nnc1SCC(=O)OC1CCCCC1		39.8 µM (active)

From PubChem BioAssay AID504333 (National Center for Advancing Translational Sciences (NCATS), 2011)
